About 79,000 compounds went through this panel and 15% of them were active in at least one assay; those are over-represented in the sample as a whole. A number with no mark means an inactive call. The source made the active and inactive calls. Rule as the data show it: active = growth inhibition above about 70%; inactive = the rest.

This passage reports growth inhibition results from PubChem BioAssay (NCI).

The nature of assay [1]: NCI Yeast Anticancer Drug Screen. Data for the rad50 strain (AID 155).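 Also: 0% = growth of vehicle-only cultures of the same strain.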 The conditions noted are these: S. cerevisiae rad50 strain growth inhibition, hits give high values. The method in brief: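 Compounds were tested on a yeast strain with an engineered DNA damage repair alteration; the reported value is growth inhibition normalised to vehicle treatment.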
Assay [2] in a line: NCI Yeast Anticancer Drug Screen. Data for the mec2-1 strain (AID 157). The conditions noted are these: S. cerevisiae mec2-1 strain, hits give high values. Put shortly:
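Cells of the genetically defined mec2-1 yeast strain are incubated with test compound. Inhibition of growth is calculated against vehicle-treated controls.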

Assay [3] can be described thus: NCI Yeast Anticancer Drug Screen. Data for the sgs1 mgt1 strain (AID 161).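 Also: 0% = growth of cultures given vehicle only.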 The conditions noted are these: S. cerevisiae sgs1 mgt1 strain, hits give high values. The method in brief:
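Genetically altered yeast, compound exposure, growth inhibition relative to vehicle.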

Assay [4] is described as follows: NCI Yeast Anticancer Drug Screen. Data for the cln2 rad14 strain (AID 165).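 Also: 0% = growth equal to vehicle treated cultures.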 The conditions noted are these: S. cerevisiae cln2 rad14 strain, hits give high values. Put shortly:
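The screen exposed genetically defined yeast (cln2 rad14) to test compounds and scored growth inhibition relative to vehicle-treated controls.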

Assay [5] in a line: NCI Yeast Anticancer Drug Screen. Data for the bub3 strain (AID 167). The conditions noted are these: S. cerevisiae bub3 mutant strain, hits give high values. Put shortly: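 Growth of a checkpoint-deficient yeast mutant is measured after compound exposure. Values represent inhibition relative to vehicle.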
Assay [6] in a line: NCI Yeast Anticancer Drug Screen. Data for the mlh1 rad18 strain (AID 175). The conditions noted are these: S. cerevisiae mlh1 rad18 strain growth inhibition, hits give high values. The method in brief:
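Compound-treated yeast growth, normalised to vehicle controls. Strain bears defined DNA repair mutations.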

Where [7] appears, read: at 5.0 µM (retest, dose inferred, filed as 0.5).
Setting [8] is: at 50.0 µM (retest, dose inferred, filed as 5.0).

With `N#CC(Cl)CS(=O)(=O)c1ccccc1` (stereo not given), the growth inhibition is 81% (active) in assay [1] (setting [7]); 100% (active) in assay [1] (setting [8]); 99.5% (active) in assay [1] (at 50.0 µM); 96% (active) in assay [2] (setting [7]); 100% (active) in assay [2] (setting [8]); 99.5% (active) in assay [2] (at 50.0 µM). Further, the growth inhibition in assay [3] (setting [7]) is 31%; in assay [3] (setting [8]), 99% (active); in assay [3] (at 50.0 µM), 99.5% (active); in assay [4] (setting [7]), 49%; in assay [4] (setting [8]), 99% (active); in assay [4] (at 50.0 µM), 99.2% (active). Moreover, the growth inhibition is 95% (active) in assay [5] (setting [7]); 100% (active) in assay [5] (setting [8]); 95.2% (active) in assay [5] (at 50.0 µM); 88% (active) in assay [6] (setting [7]); 100% (active) in assay [6] (setting [8]); 99.5% (active) in assay [6] (at 50.0 µM).

Turning to `NC1c2ccccc2-c2ccc([N+](=O)[O-])cc21` (stereo not given), the growth inhibition in assay [1] (setting [7]) is 12%; in assay [1] (setting [8]), -2%; in assay [1] (at 50.0 µM) it was 40%; in assay [2] (setting [7]), 4%; in assay [2] (setting [8]) it was -24%; in assay [2] (at 50.0 µM), -7.35%. Also, the growth inhibition was 4% in assay [3] (setting [7]); 35% in assay [3] (setting [8]); 26.6% in assay [3] (at 50.0 µM); -24% in assay [4] (setting [7]); -4% in assay [4] (setting [8]); -9.3% in assay [4] (at 50.0 µM). The growth inhibition in assay [5] (setting [7]) is 1%; in assay [5] (setting [8]), 3%; in assay [5] (at 50.0 µM), -12.2%; in assay [6] (setting [7]), 14%; in assay [6] (setting [8]), 38%; in assay [6] (at 50.0 µM) it was 39.9%.

Consider `CC(C)C(=O)c1ccc([N+](=O)[O-])o1`, for which the growth inhibition is 2% in assay [1] (setting [7]); 97% (active) in assay [1] (setting [8]); 98.8% (active) in assay [1] (at 50.0 µM); 11% in assay [2] (setting [7]); 97% (active) in assay [2] (setting [8]); 99% (active) in assay [2] (at 50.0 µM). Moreover, the growth inhibition in assay [3] (setting [7]) was 8%; in assay [3] (setting [8]), 96% (active); in assay [3] (at 50.0 µM), 97.7% (active); in assay [4] (setting [7]), -3%; in assay [4] (setting [8]) it was 99% (active); in assay [4] (at 50.0 µM) it was 97.3% (active). Besides, the growth inhibition in assay [5] (setting [7]) was 1%; in assay [5] (setting [8]), 97% (active); in assay [5] (at 50.0 µM) it was 99.1% (active); in assay [6] (setting [7]) it was 6%; in assay [6] (setting [8]), 98% (active); in assay [6] (at 50.0 µM), 98.5% (active).

Consider `O=[N+]([O-])C1(CO)COC(CCc2ccccc2)OC1` (stereo not given), for which the growth inhibition is -2% in assay [1] (setting [7]); 5% in assay [1] (setting [8]); 67.7% in assay [1] (at 50.0 µM); 0% in assay [2] (setting [7]); 3% in assay [2] (setting [8]); 78.2% (active) in assay [2] (at 50.0 µM). Besides, the growth inhibition was 2% in assay [3] (setting [7]); 5% in assay [3] (setting [8]); 82.3% (active) in assay [3] (at 50.0 µM); 2% in assay [4] (setting [7]); 3% in assay [4] (setting [8]); 97.5% (active) in assay [4] (at 50.0 µM). For the same compound, the growth inhibition in assay [5] (setting [7]) is -2%; in assay [5] (setting [8]), -3%; in assay [5] (at 50.0 µM), 65.5%; in assay [6] (setting [7]), 0%; in assay [6] (setting [8]), 3%; in assay [6] (at 50.0 µM) it was 98.4% (active).

With `Nc1ccc2c(SCC(=O)Nc3ccccc3-c3ccccc3NC(=O)CSc3c4ccccc4nc4cc(N)ccc34)c3ccccc3nc2c1`, the growth inhibition in assay [1] (setting [7]) was 25%; in assay [1] (setting [8]), 97% (active); in assay [1] (at 50.0 µM), 90% (active); in assay [2] (setting [7]) it was 24%; in assay [2] (setting [8]), 98% (active); in assay [2] (at 50.0 µM), 92.5% (active). Moreover, the growth inhibition in assay [3] (setting [7]) is 33%; in assay [3] (setting [8]), 97% (active); in assay [3] (at 50.0 µM), 91.2% (active); in assay [4] (setting [7]), 17%; in assay [4] (setting [8]), 97% (active); in assay [4] (at 50.0 µM) it was 78.8% (active). The growth inhibition in assay [5] (setting [7]) is 27%; in assay [5] (setting [8]) it was 97% (active); in assay [5] (at 50.0 µM), 90.5% (active); in assay [6] (setting [7]) it was 11%; in assay [6] (setting [8]), 96% (active); in assay [6] (at 50.0 µM), 87.5% (active).

For `C=CC1(C)CCC2C(=CCC3C2(C)CC(O)C(O)C3(C)COC2OC(CO)C(O)C(O)C2O)C1` (stereo not given), the growth inhibition in assay [1] (setting [7]) was 1%; in assay [1] (setting [8]), 99% (active); in assay [1] (at 50.0 µM), 93.1% (active); in assay [2] (setting [7]), -1%; in assay [2] (setting [8]) it was 100% (active); in assay [2] (at 50.0 µM) it was 94.1% (active). In addition, the growth inhibition was -1% in assay [3] (setting [7]); 99% (active) in assay [3] (setting [8]); 94.1% (active) in assay [3] (at 50.0 µM); 1% in assay [4] (setting [7]); 99% (active) in assay [4] (setting [8]); 90.5% (active) in assay [4] (at 50.0 µM). Also, the growth inhibition is 0% in assay [5] (setting [7]); 99% (active) in assay [5] (setting [8]); 93.6% (active) in assay [5] (at 50.0 µM); 0% in assay [6] (setting [7]); 82% (active) in assay [6] (setting [8]); -41.4% in assay [6] (at 50.0 µM).

As to `O=[N+]([O-])/C=C\c1csc2ccccc12`, the growth inhibition in assay [1] (setting [7]) was 94% (active); in assay [1] (setting [8]) it was 99% (active); in assay [1] (at 50.0 µM) it was 99.2% (active); in assay [2] (setting [7]), 96% (active); in assay [2] (setting [8]), 98% (active); in assay [2] (at 50.0 µM), 99.6% (active). Further, the growth inhibition in assay [3] (setting [7]) is 97% (active); in assay [3] (setting [8]), 99% (active); in assay [3] (at 50.0 µM), 99.5% (active); in assay [4] (setting [7]), 81% (active); in assay [4] (setting [8]), 99% (active); in assay [4] (at 50.0 µM), 99.3% (active). Also, the growth inhibition in assay [5] (setting [7]) is 92% (active); in assay [5] (setting [8]), 99% (active); in assay [5] (at 50.0 µM), 99.3% (active); in assay [6] (setting [7]), 92% (active); in assay [6] (setting [8]) it was 99% (active); in assay [6] (at 50.0 µM), 99.3% (active).

Regarding `COc1ccc(CSC(=S)Nc2ccc(Cl)c([N+](=O)[O-])c2)cc1`, the growth inhibition is 48% in assay [1] (setting [7]); 92% (active) in assay [1] (setting [8]); 88.5% (active) in assay [1] (at 50.0 µM); 50% in assay [2] (setting [7]); 95% (active) in assay [2] (setting [8]); 77.1% (active) in assay [2] (at 50.0 µM). The growth inhibition in assay [3] (setting [7]) was 56%; in assay [3] (setting [8]), 99% (active); in assay [3] (at 50.0 µM), 88.4% (active); in assay [4] (setting [7]) it was 43%; in assay [4] (setting [8]), 97% (active); in assay [4] (at 50.0 µM) it was 9%. The growth inhibition in assay [5] (setting [7]) was 77% (active); in assay [5] (setting [8]) it was 99% (active); in assay [5] (at 50.0 µM), 21.5%; in assay [6] (setting [7]) it was 79% (active); in assay [6] (setting [8]), 98% (active); in assay [6] (at 50.0 µM) it was 94.1% (active).

Take `[Cl][Sn]1([Cl])[CH2]CC[CH2][Sn]([Cl])([Cl])[CH2]CC[CH2][Sn]([Cl])([Cl])[CH2]CC[CH2][Sn]([Cl])([Cl])[CH2]CC[CH2]1`: the growth inhibition in assay [1] (setting [7]) is -20%; in assay [1] (setting [8]) it was 57%; in assay [1] (at 50.0 µM) it was 54.3%; in assay [2] (setting [7]), -19%; in assay [2] (setting [8]), 63%; in assay [2] (at 50.0 µM), 83.3% (active). The growth inhibition was -3% in assay [3] (setting [7]); 66% in assay [3] (setting [8]); 87.5% (active) in assay [3] (at 50.0 µM); -6% in assay [4] (setting [7]); 47% in assay [4] (setting [8]); 69.6% in assay [4] (at 50.0 µM). Besides, the growth inhibition is -9% in assay [5] (setting [7]); 66% in assay [5] (setting [8]); 70.9% (active) in assay [5] (at 50.0 µM); -2% in assay [6] (setting [7]); 83% (active) in assay [6] (setting [8]); 94% (active) in assay [6] (at 50.0 µM).

Consider `CCC[CH2][Sn]([Cl])([CH2]CCC)[S]/C(C#N)=N/N=C/c1ccc(N(C)C)cc1`, for which the growth inhibition is 97% (active) in assay [1] (setting [7]); 98% (active) in assay [1] (setting [8]); 98.2% (active) in assay [1] (at 50.0 µM); 97% (active) in assay [2] (setting [7]); 98% (active) in assay [2] (setting [8]); 98.8% (active) in assay [2] (at 50.0 µM). In addition, the growth inhibition in assay [3] (setting [7]) is 97% (active); in assay [3] (setting [8]), 98% (active); in assay [3] (at 50.0 µM), 98.8% (active); in assay [4] (setting [7]) it was 99% (active); in assay [4] (setting [8]), 98% (active); in assay [4] (at 50.0 µM), 97.9% (active). For the same compound, the growth inhibition in assay [5] (setting [7]) was 97% (active); in assay [5] (setting [8]), 98% (active); in assay [5] (at 50.0 µM) it was 98.8% (active); in assay [6] (setting [7]), 98% (active); in assay [6] (setting [8]), 97% (active); in assay [6] (at 50.0 µM), 98.7% (active).
